Source: PubChem
Pf growth 96h = P. falciparum growth inhibition at 96 hour, primary screen for plastid delayed-death inhibitors | P. falciparum luciferase reporter growth, 96 h | Potency, µM (top dose mostly 28.7 µM), inactives show top-dose activity change, negative = inhibition, actives largely listed as inhibitors | hit rate 6.9% among 320,000 | AID 504834; further: potency means the concentration at half of the fitted maximal effect; on the % scale 0 is the no-effect control and ±100 the full control effect
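Erythrocytes infected with luciferase-expressing P. falciparum were dispensed at 2% hematocrit and 0.05% parasitemia (final), then incubated with compounds 96 hours at 37 C in 5% CO2. Luminescence after detection reagent addition reported growth.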
Cycloheximide cs = counter-screen hit for Shiga toxin inhibitors, cycloheximide | cell reporter, cycloheximide protein synthesis inhibition counterscreen | max response, % | hit rate 12% among 300,000; in the data active means max response mostly above about 13%, no sharp cut-off; inactive means mostly below about 14%; further: read at 38.3 µM for the half of the compounds with a filed dose; 0% is about no effect
HCMV inh = inhibitors of human cytomegalovirus. HFF cells, HCMV-luciferase reporter, 72 h; active compounds read low. hit rate 4.5% among 410,000. AID 1259415. activity change, negative = inhibition, % at 57.5 µM; in the data active means activity change below about -60%; inconclusive means no clear call, values can overlap the other calls; inactive means above about -39%; further: on the % scale 0 is the no-effect control and ±100 the full control effect
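Two-dose cell screen: HFF monolayers treated with compounds and infected with luciferase-expressing HCMV at 1 PFU/cell, 72 h at 37C, then lysed for luciferase measurement.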
Shiga inhibitor = blocks Shiga toxin action in Vero cells; inhibition, % at 38.7 µM; hit rate 9.2% among 290,000; Vero cells, Shiga toxin protein synthesis inhibition reporter; in the data active means inhibition mostly above about 28%, no sharp cut-off; inactive means mostly below about 43%; further: 0% is about no effect
Pf growth 48h = P. falciparum growth inhibition at 48 hours (one generation); P. falciparum luciferase growth in erythrocytes, 48 h; Potency, µM (series often up to 28.7 µM), inactives show top-dose activity change, negative = inhibition, most hits filed as inhibitors; hit rate 5.9% among 310,000; further: potency means the concentration at half of the fitted maximal effect; on the % scale 0 is the no-effect control and ±100 the full control effect
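Cell-based growth assay: transgenic P. falciparum expressing firefly luciferase, cultured in red cells within RPMI 1640 containing 0.5% w/v Albumax, 24 mM bicarbonate and gentamycin. A drop in luciferase activity indicates inhibition.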
HCV inh = inhibitors of hepatitis C virus infection; Huh7.5.1 HCVcc-Cre infection, luciferase reporter, 44 h; Potency, µM (titrated, usually from 41.8 µM), for the others: top-dose activity change, negative = inhibition, usual class: inhibitors; hit rate 3.4% among 340,000; AID 651820; further: potency means the concentration at half of the fitted maximal effect; on the % scale 0 is the no-effect control and ±100 the full control effect
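Reporter virus HCVcc-Cre (~0.5 moi) infects cells exposed to compound; seeding density 1,000 cells/well with 4 h settling beforehand. Luminescence, 15 sec read, taken 44 h post-infection following a 15 min RT substrate incubation.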
* marks the source's active call; other numbers are inactive results; i = inactive; u = inconclusive; x = not tested or not shown; + = active, no number; ! = a repeat was not active; [ ] = remark or other dose. This is a sample that favours compounds with a hit; in the whole collection about 21% have one here. Unless noted, the call rests on the fitted dose curve; in most records, active means well fitted inhibition curve with a large enough effect; inconclusive means small, poorly fitted or top-dose-only effect, or another doubt; inactive means no such curve, though single readings can be large or run the other way.

SMILES	Pf growth 96h	Cycloheximide cs	HCMV inh	Shiga inhibitor	Pf growth 48h	HCV inh
CCn1cc(C=C2C(=O)N(C)C(=O)N(C)C2=O)c2ccccc21	0.12µM*	-2	33	x	-30%	14%
CSc1ccc(S(=O)(=O)NCC(=O)OCC(=O)N(C)C2CCCCC2)cc1[N+](=O)[O-]	9%	x	-21	x	2%	16%
COc1ccc(C(C(=O)NCC2CCCO2)N(C(=O)CNC(=O)c2cccs2)c2ccc(C(C)=O)cc2)cc1OC (stereo not drawn)	u	8	-31	15	12µM*	2%
C=CCSc1ncc(-c2ccccc2)cn1	134%	35*	u	63*	u	-15%
CCn1c(/C=C/c2c(C)n(CC)c3ccccc23)nc2ccccc2c1=O	42%	12	0	13	3%	-25%
COc1ccc([N+](=O)[O-])cc1/C=N/NC(=O)c1nonc1N	23%	3	u	-16	2%	11%
O=C(O)c1ccccc1C(=O)NCCc1ccc(Cl)cc1	u	14	8	12	27%	10%
COc1ccc(C(CNC(=O)c2oc3c(Cl)cccc3c2C)N2CCCC2)cc1 (stereo not drawn)	10µM*	x	10	x	u	u
Cc1ccccc1OCc1ccc(-c2nc(C#N)c(N3CCC(C(N)=O)CC3)o2)o1	x	x	-38	x	x	x
COc1ccc(CCC(=O)N2CCN(S(=O)(=O)c3ccc(OC(F)(F)F)cc3)CC2)cc1	12µM*	x	-4	x	9.3µM*	5%
COc1ccc(NC(=O)CSCc2cnn(-c3ccccc3)c2-n2cccc2)cc1	x	x	6	x	x	x
CC(=O)c1cccc(S(=O)(=O)N2CCC(C(=O)Oc3ccc(-c4nnco4)cc3)CC2)c1	x	x	-11	x	x	2%
CC(NS(=O)(=O)c1ccc(Cl)cc1)C(=O)NCCC1=CCCCC1 (stereo not drawn)	u	-3	13	-13	9%	-6%
CCOC(=O)c1c(NC(=O)CN2CCN(c3ccc(Cl)cc3)CC2)sc(C)c1C	69%	6	35	-15	28%	9%
O=C(NCCOc1ccccc1Cl)c1cc(F)c(F)cc1Cl	i	53*	129	74*	260%	12%
COC(=O)c1c(-c2ccc(C)cc2)csc1NC(=O)C1CC=CCC1C(=O)O (stereo not drawn)	6%	10	-35	+	-19%	8%
COc1cc(CNc2ccc(CNc3ncn[nH]3)cc2)ccc1OCc1ccccc1	-12%	48*	-21	40*	-20%	u
O=C(CCn1cnc2ccccc21)N=Nc1c(O)[nH]c2ccccc12	-12%	-1	19	13	-12%	10%
C=Cc1ccc(CN2C(=O)c3ccccc3Sc3ccc(C(=O)OCc4ccco4)cc32)cc1	x	x	20	x	x	x
Cc1ccc(Cl)cc1Nc1sc(C(=O)c2ccc(F)cc2)c(N)c1S(C)(=O)=O	x	x	-6	x	x	x
O=C(c1ccccc1Cl)N1CCC(c2nc3ccccc3s2)CC1	x	x	-5	x	x	x
COc1ccc(C(=O)/C=C2\C(=O)Nc3ccc(Br)cc32)cc1	x	x	18	x	x	-42%
C/C(=N\Nc1nc2ccccc2nc1C)c1ccccc1O	1.2µM*	12	-32	16	u	-16%
CCCCNC(=S)N1CCN(C(c2ccccc2)c2ccccc2)CC1	17%	10	-2	13	10µM*	u
COc1ccc(C(=O)Nc2ccc(S(=O)(=O)N3CCOCC3)cc2)cc1	x	x	-39	x	x	-22%
SMILES	Pf growth 96h	Cycloheximide cs	HCMV inh	Shiga inhibitor	Pf growth 48h	HCV inh
COc1ccc(CNC(=O)CCC(=O)Nc2nnc(C(F)(F)F)s2)cc1	56%	-2	42	-7	7%	20%
O=C(Cc1ccccc1)Nc1ncccn1	57%	x	0	x	21%	u
CC(=O)CCC(=O)NC1CCCc2c1cnn2-c1ccc(C(C)(C)C)cc1 (stereo not drawn)	-32%	2	u	13	9%	u
Cc1cccc(NC(=O)CN2C(=O)CCS(=O)(=O)c3ccccc32)c1C	u	-2	9	-3	0%	19%
Cc1ccc(C(=O)NCCn2cc(SCC(=O)Nc3nnc(C)s3)c3ccccc32)cc1	4.1µM*	8	-21	-7	x	u
Cc1cc(C(=O)NC(C)c2ccncc2)no1 (stereo not drawn)	u	-3	9	-9	-4%	-6%
O=C(c1ccc(S(=O)(=O)N2CCCC2)cc1)N1CCCc2ccccc21	-7%	2	-1	30	34%	-5%
COc1ccccc1C(=O)N(Cc1ccc(Cl)cc1)C1CCS(=O)(=O)C1 (stereo not drawn)	12µM*	-4	-31	-6	-7%	11%
CCN(CC)S(=O)(=O)c1ccc2c(c1)nc(SCC(=O)N1CCOCC1)n2-c1ccccc1OC	12µM*	11	16	-13	u	6%
Cc1cc(Cl)c(S(=O)(=O)Nc2ccc3c(c2)OCCO3)cc1OCC(=O)NC1CCCCC1	u	19	-70*	-2	x	-19%
C/C(=N\Nc1ccc(C(=O)O)cc1)c1ccc(-n2ccnc2)cc1	166%	74*	32	88*	247%	1%
Cc1ccc(OCC(=O)N2CCc3ccccc3C2)cc1C	x	x	-4	x	x	x
CCN(CCO)c1ncnc2c1sc1nc(CC(C)C)c3c(c12)CC(C)(C)OC3	15%	-4	12	9	42%	14µM*
COc1ccc([C@H]2/C=C\CN(S(=O)(=O)c3cccc4cccnc34)[C@@H](C)C(=O)N2Cc2ccc(F)cc2)cc1	x	x	-27	x	x	u
O=C(Cn1cnc2sc3c(c2c1=O)CCCC3)NCC(=O)Nc1c(F)cc(F)cc1Br	u	-11	4	-2	4%	u
CCOc1ccc(NC(=O)c2cccnc2SC)cc1	55%	22*	-30	20	68%	-17%
Cc1ccc(-c2cc3c(nn2)-c2ccccc2C3=O)cc1	0.37µM*	22*	0	25*	0.52µM*	-2%
COC(=O)C1=C(C)N(CC2CC2)C(=NCc2cc(OC)c(OC)c(OC)c2)N[C@H]1c1ccccc1	12µM*!	-1	x	-2	3%	-8%
COc1cccc(/C=N/NC(=O)C[n+]2ccccc2)c1O	5.9µM*	-1	3	-1	u	30%
CCCCC(=O)NC(=S)Nc1cccc(Cl)c1N1CCCCC1	u	-2	50	-15	u	-20%
C/C(=N\NC(=O)C1CC1)c1ccc2c(c1)OCCO2	5%	28*	45	44	32%	2%
CCOc1ccc(CNC(=O)CCn2nc(C)c3c(C)n(-c4ccccc4)nc3c2=O)cc1	x	x	8	x	x	x
CCN(CC)S(=O)(=O)c1ccc(NC(=O)c2ccc(NS(C)(=O)=O)cc2)cc1	x	-2	-30	-6	-18%	u
COC(=O)c1cc2occc2n1Cc1ccc(Cl)cc1	16%	-2	-22	6	x	9%
Cc1sc2ccccc2c1CC1=NCCN1	8.5µM*!	x	-31	x	u	3.2µM*
